“And” between values parts separate entries of the source, which are not always exact repeats. Equal entries are not always repeated. About 2,000 (36%) of roughly 5,500 compounds were called active. Inconclusive results (about 18%) are left out. No stated cut-off is given here; in the data, active means normalized growth mostly below about 0.91 (no sharp cut-off); inconclusive means no clear call, values can overlap the other calls; inactive means mostly above about 0.92. The list shows a part of the results.
Experiment: chemical genetic growth profiling, strain panel (AID 1159580);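 further: tested at 20 µM; growth read once vehicle control cultures reached saturation at 30 °C; 1 = growth at the plate median or of vehicle wells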
Settings: S. cerevisiae deletion strains, growth OD

Measured: normalized growth

COc1ccc(CN(CCN(C)C)c2ccccn2)cc1
inactive: locus YAL013W, strain DEP1, stronger effect = lower value 0.971 | locus YAL021C, strain ccr4, stronger effect = lower value 1.01 | locus YAL026C, strain drs2, stronger effect = lower value 1.03 | locus YAL030W, strain snc1, stronger effect = lower value 0.999 | locus YAL040C, strain CLN3, stronger effect = lower value 0.955 | locus YBL061C, strain skt5, stronger effect = lower value 1.01 | locus YBR009C, strain hhf1, stronger effect = lower value 0.986 | locus YBR021W, strain FUR4, stronger effect = lower value 0.995 | locus YBR023C, strain chs3, stronger effect = lower value 1.03 | locus YBR171W, strain sec66, stronger effect = lower value 1.02 | locus YBR229C, strain ROT2, stronger effect = lower value 0.991 | locus YBR231C, strain swc5, stronger effect = lower value 1.02 | locus YBR279W, strain paf1, stronger effect = lower value 1.01 | locus YCL011C, strain gbp2, stronger effect = lower value 1.03 | locus YCL016C, strain dcc1, stronger effect = lower value 1.03 | locus YCL029C, strain bik1, stronger effect = lower value 0.989 | locus YCL061C, strain MRC1 (second series), stronger effect = lower value 0.986 | locus YCL069W, strain vba3, stronger effect = lower value 1.01 | locus YCR088W, strain abp1, stronger effect = lower value 1.02 | locus YDL005C, strain med2, stronger effect = lower value 1.03 | locus YDL035C, strain GPR1, stronger effect = lower value 0.996 | locus YDL040C, strain nat1, stronger effect = lower value 1.01 | locus YDL074C, strain BRE1, stronger effect = lower value 1.01 | locus YDL101C, strain DUN1, stronger effect = lower value 0.993 | locus YDL134C, strain PPH21, stronger effect = lower value 0.995 | locus YDL185W, strain tfp1, stronger effect = lower value 0.951 | locus YDL192W, strain arf1, stronger effect = lower value 0.978 | locus YDR001C, strain nth1, stronger effect = lower value 1.01 | locus YDR069C, strain doa4, stronger effect = lower value 1.01 | locus YDR101C, strain arx1, stronger effect = lower value 0.982 | locus YDR137W, strain rgp1, stronger effect = lower value 1.04 | locus YDR150W, strain NUM1, stronger effect = lower value 1.02 | locus YDR159W, strain sac3, stronger effect = lower value 0.992 | locus YDR162C, strain NBP2, stronger effect = lower value 0.992 | locus YDR195W, strain ref2 0.966 | locus YDR297W, strain sur2, stronger effect = lower value 1.01 | locus YDR318W, strain mcm21, stronger effect = lower value 0.989 | locus YDR334W, strain swr1, stronger effect = lower value 1 | locus YDR335W, strain msn5, stronger effect = lower value 1.03 | locus YDR363W, strain ESC2, stronger effect = lower value 1 | locus YDR388W, stronger effect = lower value 0.998 | locus YDR392W, strain spt3, stronger effect = lower value 1.04 | locus YDR502C, strain sam2, stronger effect = lower value 0.979 | locus YEL003W, strain gim4, stronger effect = lower value 1.02 | locus YEL037C, strain rad23, stronger effect = lower value 1.01 | locus YEL061C, strain CIN8 (second series), stronger effect = lower value 1.02 | locus YEL061C, strain CIN8, stronger effect = lower value 0.999 | locus YER002W, strain NOP16, stronger effect = lower value 1 | locus YER015W, strain faa2, stronger effect = lower value 1.03 | locus YER016W, strain bim1, stronger effect = lower value 1.02 | locus YER110C, stronger effect = lower value 0.968 | locus YER111C, strain swi4, stronger effect = lower value 1.01 | locus YER155C, strain BEM2 (second series), stronger effect = lower value 1.02 | locus YER155C, strain BEM2, stronger effect = lower value 0.983 | locus YER167W, strain BCK2, stronger effect = lower value 1 | locus YFR010W, strain ubp6, stronger effect = lower value 1 | locus YGL078C, strain dbp3, stronger effect = lower value 0.998 | locus YGL086W, strain mad1, stronger effect = lower value 0.988 | locus YGL167C, strain pmr1, stronger effect = lower value 1.02 | locus YGL173C, strain kem1, stronger effect = lower value 1.02 | locus YGL227W, strain vid30, stronger effect = lower value 1.01 | locus YGL240W, strain doc1, stronger effect = lower value 0.991 | locus YGL248W, strain PDE1, stronger effect = lower value 0.999 | locus YGL253W, strain hxk2, stronger effect = lower value 1.03 | locus YGR078C, strain PAC10, stronger effect = lower value 0.983 | locus YGR135W, strain pre9, stronger effect = lower value 0.988 | locus YGR229C, strain SMI1, stronger effect = lower value 1.01 | locus YGR252W, strain gcn5, stronger effect = lower value 1.12 | locus YHR013C, strain ard1, stronger effect = lower value 1.08 | locus YHR027C, strain rpn1, stronger effect = lower value 1.02 | locus YHR030C, strain SLT2, stronger effect = lower value 0.992 and 1.05 | locus YHR079C, strain IRE1 (second series), stronger effect = lower value 0.987 | locus YHR079C, strain IRE1, stronger effect = lower value 1.06 | locus YHR094C, strain hxt1, stronger effect = lower value 0.981 | locus YHR129C, strain ARP1, stronger effect = lower value 1 | locus YHR142W, strain chs7, stronger effect = lower value 1.05 | locus YHR200W, strain rpn10, stronger effect = lower value 0.993 | locus YIL066C, strain RNR3, stronger effect = lower value 0.995 | locus YIL073C, strain SPO22, stronger effect = lower value 0.916 | locus YIL125W, strain kgd1, stronger effect = lower value 0.973 | locus YIR030C, strain dcg1, stronger effect = lower value 0.99 | locus YJL092W, strain hpr5, stronger effect = lower value 1.02 | locus YJL095W, strain BCK1 (second series), stronger effect = lower value 1 | locus YJL095W, strain BCK1, stronger effect = lower value 1.01 and 1.03 | locus YJL115W, strain asf1, stronger effect = lower value 1.02 | locus YJL129C, strain trk1, stronger effect = lower value 1.03 | locus YJL134W, strain LCB3, stronger effect = lower value 0.989 | locus YJL154C, strain vps35, stronger effect = lower value 1.02 | locus YJL164C, strain tpk1, stronger effect = lower value 1.02 | locus YJL166W, strain qcr8, stronger effect = lower value 1.01 | locus YJL168C, strain set2, stronger effect = lower value 0.993 | locus YJL187C, strain SWE1 (second series), stronger effect = lower value 0.985 | locus YJR043C, strain POL32, stronger effect = lower value 1.01
